Assay outcomes: PubChem, The Scripps Research Institute Molecular Screening Center
SMARCA2 act: SMARCA2 (BRM) function activators, primary screen, cell-based, luminescence, high throughput; MG213 cells, MMTV-luciferase reporter, dexamethasone, overnight; 370,000 tested, 1% active; AID 652017, 2013; activation, % at 9.1 µM; in the data active = activation above about 7.8%;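 also: 0% = vehicle wells and 100% = reference activator wells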
hgDAF12 agonist: H. glycines DAF-12 receptor agonists, primary screen, cell-based, luminescence, HEK293, GAL4 fusion, UAS-luciferase; AID 687014, 2013; activation, % at 6.8 µM; HEK293 GAL4-hgDAF12 UAS-luciferase reporter, agonist luminescence; normalized to butyrate control; 370,000 tested, 1.8% active; Nuclear hormone receptor DAF-12 (Heterodera glycines), GAL4 fusion;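 active = activation above a cutoff set at the mean of all screened compounds plus 3 SD, cut at about 10% in these data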;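 also: 0% = DMSO wells and 100% = sodium butyrate wells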
ssDAF-12 act: S. stercoralis DAF-12 nuclear receptor activators, primary screen, cell-based, luminescence, HEK293, GRIP1 co-expression, lit1-tk-luc. Nuclear hormone receptor DAF-12 (Strongyloides stercoralis). HEK293 ssDAF-12/GRIP1 lit1-tk-luc reporter; % of 3 µM dafachronic acid response. activation, % at 6.8 µM. 370,000 tested, 1% active. AID 652126, 2013;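 active = activation above the mean over all tested compounds plus 3 SD, cut at about 0.9% in these data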;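 also: 0% = DMSO-only wells and 100% = 3 µM delta7-dafachronic acid wells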
DAX1 inh-1: DAX1 (NR0B1) inhibitors on StAR promoter, primary screen, cell-based, luminescence, SF-1 (NR5A1), full-length DAX-1; HEK293T StAR-luciferase reporter, SF-1/DAX-1 repression relief; inhibition, % at 6.8 µM; 370,000 tested, 1.1% active; AID 652010, 2013;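 active = inhibition above the mean over all tested compounds plus 3 SD, cut at about 3.6% in these data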;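 also: 0% = DAX-1 cells with DMSO and 100% = cells lacking DAX-1 with DMSO; higher inhibition means more luminescence from relief of DAX-1 repression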
DAX1 inh-2: DAX1 (NR0B1) inhibitors, primary screen, cell-based, HEK293, Gal4-DAX1, luciferase luminescence | 340,000 tested, 0.99% active | AID 504766, 2011 | inhibition, % at 6.75 µM | HEK293 Gal4-DAX1 luciferase reporter | Nuclear receptor subfamily 0 group B member 1 (Homo sapiens), P51843;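 active = inhibition above the mean over all tested compounds plus 3 SD, cut at about 4.2% in these data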;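 also: 0% = DAX1-transfected cells with DMSO and 100% = empty-vector control cells with DMSO; inhibition shows as a rise in luminescence from relieved DAX1 repression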
hcDAF12 agonist: H. contortus DAF-12 nuclear receptor activators, primary screen, cell-based, luminescence, HEK293, lit1-tk-luc reporter | AID 652067, 2013 | HEK293 hcDAF-12 lit1-tk-luc reporter; 0% DMSO, 100% Δ7-dafachronic acid | 370,000 tested, 1.4% active | activation, % at 6.8 µM;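 active = activation above the mean of all tested compounds plus 3 SD, cut at about 5.5% in these data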;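 also: 100% = response to 3 µM Δ7-dafachronic acid high control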
DAX1 conf: DAX1 (NR0B1) inhibitors relieving SF-1 repression, confirmation, cell-based, luminescence, HEK293T, full-length DAX-1, SF-1 activated StAR promoter | shares compounds with DAX1 inh-1 | HEK293T StAR-promoter luciferase reporter, SF-1/DAX-1 repression | inhibition, % at 6.8 µM | 2,400 tested, 87% active | AID 652134, 2013;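 active = inhibition above the average of every tested compound plus 3 SD, cut at about 3.8% in these data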;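 also: 0% = DAX-1 cells with DMSO and 100% = no DAX-1 control cells with DMSO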
Target sequence (P51843 whole entry, looked up): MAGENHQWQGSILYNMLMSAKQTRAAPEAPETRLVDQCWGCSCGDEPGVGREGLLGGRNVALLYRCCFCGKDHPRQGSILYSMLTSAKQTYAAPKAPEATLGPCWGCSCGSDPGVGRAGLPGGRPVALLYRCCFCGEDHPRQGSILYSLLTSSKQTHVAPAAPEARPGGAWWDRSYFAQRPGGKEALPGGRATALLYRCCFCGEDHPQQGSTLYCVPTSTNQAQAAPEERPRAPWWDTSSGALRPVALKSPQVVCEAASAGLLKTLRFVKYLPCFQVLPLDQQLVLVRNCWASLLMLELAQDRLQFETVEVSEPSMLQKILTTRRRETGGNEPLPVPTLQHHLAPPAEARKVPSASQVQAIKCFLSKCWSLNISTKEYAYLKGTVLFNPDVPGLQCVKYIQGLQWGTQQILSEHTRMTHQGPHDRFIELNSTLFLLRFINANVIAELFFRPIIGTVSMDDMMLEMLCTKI
SF1 AF2mut Luc: StAR reporter signal changes without DAX1, counter-screen for DAX1 inhibitor project, cell-based, luminescence, AF-2 mutant SF-1, transactivation; HEK293 StAR-luciferase, SF-1 AF2 mutant; inhibition, % at 6.8 µM; 2,400 tested, 78% active; shares compounds with DAX1 inh-1;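 active = inhibition above the mean of all tested compounds plus 3 SD, cut at about 3% in these data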;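 also: 0% = DAX-1 transfected cells with DMSO and 100% = cells without DAX-1 with DMSO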
The depositor's hits bear a star; nt = no result given. Sampled rows, rich in hits. Any-hit rate of the full collection: about 4.8%.

SMILES	SMARCA2 act	hgDAF12 agonist	ssDAF-12 act	DAX1 inh-1	DAX1 inh-2	hcDAF12 agonist	DAX1 conf	SF1 AF2mut Luc
COc1ccc(CCNC(=O)Cn2ncc3c2-c2cc(C)ccc2OC3)cc1	-4	-3	-2	-2	nt	-2	nt	nt
COc1ccc(Cn2cc(CN3CC(N4CCN(C5CCN(C)CC5)CC4)CS3(=O)=O)nn2)cc1 (configuration not stated)	6	-1	-1	7.6*	nt	0	2	-1
O=S1(=O)CCSC[C@@H](CN2CCCC2)N1	1	0	-1	0	nt	0	nt	nt
COc1ccc2oc(C(=O)N3CCc4ccccc43)c(C)c2c1	0	7	1	11*	-2	4	15*	5.3*
O=C(Nc1ccccc1)c1ccc(NC(=O)C2CC2)cc1	6	5	-1	6.5*	0	0	7.7*	5.2*
COc1ccc(NC(=O)C2=Cc3ccccc3OC2)cc1	1	18*	1.2*	8.0*	-1	5.8*	18*	8.2*
COc1ccccc1CCn1cnc(-c2cccc(Br)c2)c1CC(C)C	-8	-3	-1	-2	nt	-2	nt	nt
COc1cccc(-c2nnc3sc(-c4ccc(Br)o4)nn23)c1	3	3	0	1	nt	2	nt	nt
COc1ccc(-c2nc(CCl)cs2)cc1	3	5	0	2	-1	4	nt	nt
Cc1ccsc1C(=O)OCC(=O)N(C)C1CCCCC1	7	12*	0	10*	1	5.9*	11*	6.3*
Cc1cc(=O)n(-c2ccc3ccccc3n2)[nH]1	-1	-1	0	0	2	2	nt	nt
Cc1ccc(-c2cc3nc4c(c(=O)n3[nH]2)CCCC4)cc1	6	9	0	2	3	3	nt	nt
COc1ccc(-n2ncc3c(N4CCC(C)CC4)ncnc32)cc1	1	10*	1	6.6*	-1	6.5*	12*	4.5*
Cc1c(CCNC=O)cc(C)c2c3c(oc12)CCCC3	5	7	0	4.9*	5.3*	1	6.5*	5.8*
O=C(NCCc1ccc(F)cc1)c1ccc2c(=O)n3c(nc2c1)CCC3	1	7	1	6.3*	1	4	2	3.4*
CC(C)(C)c1ccc(/C=N/NC(=O)C2CCCC2)cc1	4	6	0	3	2	1	nt	nt
